DT40 TDP1 CPT – DT40-hTDP1 cell growth loss with CPT; chicken DT40 Tdp1-/-;hTDP1 cells + 20 nM CPT, ATP luminescence, 48 h; Potency, µM (titrated, usually from 46.2 µM), for inactives: at the highest dose activity change, negative = growth inhibition, usual class: inhibitors; 420,000 tested, 12% active; note: potency is the fitted concentration of half-maximal effect; nearly all actives have a fitted effect of over 55% in size
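Chicken DT40 Tdp1-/- cells complemented with human TDP1, 400 cells/well, exposed to compounds plus 20 nM camptothecin for at least 48 h at 37 C; viability read as ATP content by CellTiter-Glo luminescence.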
ELG1 DNA repair – ELG1-dependent DNA repair inhibition | HEK293T ELG1-luciferase reporter, luminescence, 16 h; DNA damage induced by 5-fluorouridine | 330,000 tested, 2.3% active | Potency, µM (titrated, usually from 46.1 µM), for inactives: at the top dose activity change, negative = inhibition, hits mostly inhibitors | AID 504467; note: potency is the fitted concentration of half-maximal effect; nearly all actives have a fitted effect of over 55% in size
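DMSO vehicle served as the neutral condition. Each well held 2,000 cells given 5-fluorouridine plus compound; after 16 hr at 37 °C/5% CO2, ONE-Glo was added and luciferase measured 30 min later.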
DT40 TDP1 no CPT – qHTS for Inhibitors of human tyrosyl-DNA phosphodiesterase 1 (TDP1): qHTS in cells in absence of CPT; DT40 Tdp1-/- hTDP1 cells, no CPT, ATP luminescence, 48 h; Potency, µM (titrated, usually from 46.2 µM), inactives show at the highest dose activity change, negative = growth inhibition, usual class: inhibitors; 420,000 tested, 15% active; AID 686978, 2013; note: potency is the fitted concentration of half-maximal effect; nearly all actives have a fitted effect of over 55% in size
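Compound effects on proliferation are scored in DT40 Tdp1-/-;hTDP1 cells in the absence of CPT. ATP levels (CellTiter-Glo luminescence) are recorded after a ≥48 hr, 37 °C incubation.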
IL1B secr inh – blocks inflammasome-driven IL-1 beta release; 360,000 tested, 4.7% active; activity change, % at 57.5 µM; THP-1 LPS/ATP IL-1B secretion, AlphaLISA, 16 h; active compounds read low; in the data active = activity change below about -50%; inconclusive = mostly about -30% to -49%
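THP-1 cells pretreated 1 hr with compounds (up to 57.5 uM final), then stimulated with LPS (250 ng/mL final) plus ATP (1.25 mM final); secreted IL-1B measured by AlphaLISA after 16 hr, decreased signal indicating inhibition.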
RORg inh – ROR gamma (mouse) transcription inhibition; P51450; Drosophila S2 Gal4-RORgamma UAS-luciferase reporter, 20 h; Potency, µM (highest dose often 53.6 µM), for inactives: top-dose activity change, negative = inhibition, usual class: inhibitors; 310,000 tested, 5.4% active; AID 2551; note: potency is the fitted concentration of half-maximal effect; nearly all actives have a fitted effect of over 60% in size
Target sequence (P51450 whole entry, looked up, the tested form may be a part): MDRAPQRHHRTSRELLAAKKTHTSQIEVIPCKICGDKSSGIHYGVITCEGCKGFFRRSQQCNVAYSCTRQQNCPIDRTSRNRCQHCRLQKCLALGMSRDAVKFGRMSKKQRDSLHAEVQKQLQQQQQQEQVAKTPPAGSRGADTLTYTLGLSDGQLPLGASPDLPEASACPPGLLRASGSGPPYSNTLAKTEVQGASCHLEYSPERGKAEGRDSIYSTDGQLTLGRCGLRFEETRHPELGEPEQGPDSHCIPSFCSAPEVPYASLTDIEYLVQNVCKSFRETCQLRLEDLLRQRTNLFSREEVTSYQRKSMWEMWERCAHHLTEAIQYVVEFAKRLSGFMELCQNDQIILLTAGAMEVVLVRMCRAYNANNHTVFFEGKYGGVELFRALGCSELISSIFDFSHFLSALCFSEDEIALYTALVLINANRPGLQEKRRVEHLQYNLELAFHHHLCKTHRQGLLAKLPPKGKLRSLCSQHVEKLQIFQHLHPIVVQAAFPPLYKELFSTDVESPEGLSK
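A Gal4/UAS one-hybrid system in insect cells: metallothionein-promoter Gal4–ROR gamma fusion plus Photinus luciferase reporter. Copper sulfate 700 uM final, 20 hr ambient incubation, luminescent detection after 10 min with reagent.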
Gal4-VP16 FLuc – inhibits Gal4-VP16 luciferase reporter, ROR gamma counter-screen; Drosophila S2 Gal4-VP16 UAS-luciferase, luminescence, 20 h; Potency, µM (highest dose often 53.6 µM), for the others: top-dose activity, negative = inhibition, usual class: inhibitors; 310,000 tested, 3.5% active;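 note: Gal4-VP16 expression switched on by copper sulfate through the metallothionein promoter; potency is the fitted concentration of half-maximal effect; nearly all actives have a fitted effect of over 50% in size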
* = called active by the depositor; ? = inconclusive; · = not tested or not shown; [ ] = another dose, or the depositor's remark. Compounds with a hit are over-represented: about 21% of the library has one in this group of screens. Unless noted, calls come from the whole dose curve; as a rule, active = well fitted curve in the direction sought with a large enough effect; inconclusive = small, poorly fitted or top-dose-only effect, or another doubt; inactive = no such curve, though single readings can be large; an effect the other way counts as inactive or inconclusive. % is set by controls: 0 for no effect and ±100 for the full control effect.

SMILES	DT40 TDP1 CPT	ELG1 DNA repair	DT40 TDP1 no CPT	IL1B secr inh	RORg inh	Gal4-VP16 FLuc
Cc1ccc(CNC(=O)c2cccc3c2C(=O)c2ccc(N4CCCCC4)cc2S3(=O)=O)cc1	29.1µM*	?	?	12.7	·	·
CC(Oc1ccc(F)cc1F)C(=O)NNC(=S)NCC1CCCO1 (stereo unspecified)	1.2%	-10.7%	-24.2%	0.0	11.2µM*	?
O=C(Nc1ccccc1)c1cc(C2CCCN(C(=O)c3ccc4c(c3)CCO4)C2)on1 (stereo unspecified)	2.2%	·	-25.9%	3.8	·	·
O=[N+]([O-])c1ccc(O)c(Nc2ncnc3ccc(Br)cc23)c1	-20.4%	13µM*	11.6µM*	26.5	?	-19.5%
Cc1ccc(N2C(=O)CCSC23C(=O)N(Cc2ccc(F)cc2)c2ccccc23)cc1 (stereo unspecified)	8.2µM*	·	8.2µM*	·	·	·
Cc1coc2c(C)c3oc(=O)c(CCC(=O)NCc4ccccn4)c(C)c3cc12	?	?	?	-20.1	21.9%	1.0%
O=C(NC(=S)NCc1ccc(Cl)cc1)c1ccco1	?	?	?	-100.9*	·	·
Cc1c2cnccc2c(C)c2c1oc1ccccc12	?	·	23.1µM*	-72.9*	·	·
CCCC(=O)NC(=S)Nc1ccccc1N1CCOCC1	?	-11.0%	?	33.8	11.2µM*	?
CC12CCC(c3c1nc1ccccc1[n+]3[O-])C2(C)C (stereo unspecified)	?	1.4%	18.4µM*	2.8	-4.9%	-21.8%
O=S(=O)(NCC(c1ccco1)N1CCN(c2ccc(F)cc2)CC1)c1cc(F)ccc1F (stereo unspecified)	18.4µM*	·	16.4µM*	·	·	·
O=C(CNc1cccc2ccccc12)N/N=C/c1ccccn1	?	?	?	·	-34.0%	-11.9%
CCCc1cc(C(=O)OCC(=O)NCCc2ccccc2)sc1C	-8.3%	·	-17.2%	12.4	·	·
CCOC(=O)c1cc(C(O)(C(F)(F)F)C(F)(F)F)c(/N=C/N(C)C)o1	-6.6%	3.2%	-8.2%	-3.7	-3.8%	-1.6%
CC(C)OCCCNc1ccc(N2C(=O)CCCC2=O)cc1[N+](=O)[O-]	-1.9%	-6.6%	5.2%	9.4	27.9%	4.8%
COc1ccccc1CNC(=O)CN1C(=O)c2cccnc2Oc2ccccc21	-4.4%	·	-20.2%	·	·	·
CCN1CCCC1CNC(=O)Cn1cc(C)c(=O)[nH]c1=O (stereo unspecified)	-0.9%	·	-1.2%	0.0	·	·
Cc1ccc2nc(-c3cccc(Br)c3)c(Cc3ccccc3)n2c1	25.9µM*	·	?	-0.6	·	·
O=c1cc(-c2cccc(F)c2)[nH]c2ccccc12	1.03µM*	-1.4%	0.581µM*	51.1	24.3%[96.6 µM]	-3.3%[96.6 µM]
O=C(CCl)c1cc2c3c(c1)CC(=O)N3CCC2	1.16µM*	?	0.326µM*	-70.9*	2µM*	3.55µM*
COc1cc(OC)c(OC)cc1/C=N/n1c(COc2ccccc2)n[nH]c1=S	1.0%	-12.2%	-27.8%	19.5	-38.5%	-8.8%
COc1ccc(Nc2nc(C)nc3c2nnn3Cc2ccccc2Cl)c(OC)c1	-5.4%	0.9%	0.8%	0.0	2.8%[1.91 µM]	-4.1%
COc1ccccc1NC(CC(=O)c1ccccc1)C(=O)OCC(=O)c1ccc(Br)cc1 (stereo unspecified)	?	?	?	5.1	14.9%	?
CC(=O)N1c2ccc(S(=O)(=O)N3CCC(C(=O)N4CCC(C)CC4)CC3)cc2CC1C (stereo unspecified)	?	?	?	?	16.0%	-1.4%
CCc1ccc2c(c1)C(c1ccncc1)=NNC(c1ccccc1)=N2	-24.5%	?	?	-4.9	?	5.0%
SMILES	DT40 TDP1 CPT	ELG1 DNA repair	DT40 TDP1 no CPT	IL1B secr inh	RORg inh	Gal4-VP16 FLuc
O=C1/C(=C/C=C/c2ccco2)SC(=S)N1c1ccc(O)cc1	18.4µM*	?	?	-22.8	9.7%	1.4%
COc1ccc(-n2[nH]c3c4c(ncc3c2=O)CCCCC4)cc1	·	·	·	·	2.6%	-10.4%
CC1(C(=O)Nc2cnc3ccccc3c2)CCN1Cc1ccccc1Cl (stereo unspecified)	16.4µM*	·	14.6µM*	-11.9	·	·
COC(=O)c1cn(CCC#N)nc1-c1ccc2ccccc2c1	7.5%	1.8%	-3.2%	-50.6*	1.0%	8.2%
CCOC(=O)Nc1ccc2c(c1)N(C(=O)CN(CC)CC)c1ccccc1CC2	?	0.1%	?	-17.1	-9.2%	4.6%
CC[N+]1(C)[C@@H]2CC[C@H]1CC(OC(=O)[C@H]1CCC(C(=O)OC3C[C@H]4CC[C@@H](C3)[N+]4(C)CC)(c3ccccc3)c3ccccc31)C2 (stereo partly specified)	-9.6%	7.3%	-2.6%	2.8	·	·
CC(Sc1nnc(CN2CCCC2)n1Cc1ccccc1)C(=O)Nc1ccc(F)cc1Cl (stereo unspecified)	18.4µM*	·	25.9µM*	?	·	·
CN(C(=O)c1cccc(NC(=O)Cc2ccc(NC(=O)C3CCN(C(=O)C4CC4)CC3)cc2)c1)C1CCCCC1	-22.0%	·	-20.0%	-6.6	·	·
Cc1ccc(Cl)cc1NC(=O)C1CCN(S(=O)(=O)c2cccc3nonc23)CC1	-8.9%	·	-27.9%	·	·	·
COc1ccc2[nH]c(=O)c(CN(Cc3ccco3)C(c3nnnn3Cc3ccccc3)C(C)C)cc2c1 (stereo unspecified)	18.4µM*	?	20.6µM*	-10.1	?	-13.2%
CCn1c(=O)cc(SCC(=O)N2CCN(C(=O)c3ccco3)CC2)c2ccccc21	-22.7%	?	?	-51.5*	-29.8%	12.7%
CCc1nnc(NC(=O)c2cc(S(=O)(=O)N3CCOCC3)ccc2N2CCCCC2)s1	0.8%	-6.4%	?	-70.4*	-2.8%	1.3%
COC(=O)C(=Cc1ccc(-c2ccsc2C(=O)OC)o1)C(=O)OC	-19.1%	29.4%	?	·	?	-8.1%
COC(=O)C1C(C)OC(=O)NC1c1ccccc1 (stereo unspecified)	·	·	·	·	3.4%[10 µM]	-8.2%[10 µM]
CCCOc1ccc(/C=c2\sc3ncnn3c2=O)cc1	?	-3.6%	?	?	3.4%	-0.7%
CC(=O)c1cc(F)c(N2CCN(C(=O)Cc3ccccc3)CC2)cc1C	14.6µM*	?	14.6µM*	-13.1	25.0%	-12.3%
CC(=O)c1c(COC(=O)c2ccncc2)nc2ccccc2[n+]1[O-]	29.6%	18.2%	-26.5%	0.5	11.2µM*	?
COc1cc(OC)cc(C(=O)NNC(=O)c2ccccn2)c1	2.91µM*	?	6.51µM*	146.2	4.47µM*	5.62µM*

High-throughput results: PubChem BioAssay, National Center for Advancing Translational Sciences (NCATS)
